# In PubChem BioAssay (NCATS):
# A number with no mark means an inactive call. Results filed as inconclusive are left out. Where a call stands in place of a potency, no number is given. The source made the active and inactive calls. Unless noted, calls follow the shape of the dose curve; as a rule, active = well fitted curve in the direction sought with a large enough effect; inconclusive = small, poorly fitted or top-dose-only effect, or another doubt; inactive = no such curve, though single readings can be large; an effect the other way counts as inactive or inconclusive.
# Legend:
# [1] = molecular target: Voltage-gated inwardly rectifying potassium channel KCNH2 (Homo sapiens) (UniProt Q12809); assay: qHTS Assay for Small Molecule Inhibitors of the Human hERG Channel Activity (AID 588834);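 also: lower thallium flux fluorescence means stronger hERG block; nearly all actives have a fitted effect of over 50% in size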; also: potency is read from the fitted curve at half-maximal effect
# Sequence of Voltage-gated inwardly rectifying potassium channel KCNH2 (Homo sapiens) (Q12809 whole entry, looked up): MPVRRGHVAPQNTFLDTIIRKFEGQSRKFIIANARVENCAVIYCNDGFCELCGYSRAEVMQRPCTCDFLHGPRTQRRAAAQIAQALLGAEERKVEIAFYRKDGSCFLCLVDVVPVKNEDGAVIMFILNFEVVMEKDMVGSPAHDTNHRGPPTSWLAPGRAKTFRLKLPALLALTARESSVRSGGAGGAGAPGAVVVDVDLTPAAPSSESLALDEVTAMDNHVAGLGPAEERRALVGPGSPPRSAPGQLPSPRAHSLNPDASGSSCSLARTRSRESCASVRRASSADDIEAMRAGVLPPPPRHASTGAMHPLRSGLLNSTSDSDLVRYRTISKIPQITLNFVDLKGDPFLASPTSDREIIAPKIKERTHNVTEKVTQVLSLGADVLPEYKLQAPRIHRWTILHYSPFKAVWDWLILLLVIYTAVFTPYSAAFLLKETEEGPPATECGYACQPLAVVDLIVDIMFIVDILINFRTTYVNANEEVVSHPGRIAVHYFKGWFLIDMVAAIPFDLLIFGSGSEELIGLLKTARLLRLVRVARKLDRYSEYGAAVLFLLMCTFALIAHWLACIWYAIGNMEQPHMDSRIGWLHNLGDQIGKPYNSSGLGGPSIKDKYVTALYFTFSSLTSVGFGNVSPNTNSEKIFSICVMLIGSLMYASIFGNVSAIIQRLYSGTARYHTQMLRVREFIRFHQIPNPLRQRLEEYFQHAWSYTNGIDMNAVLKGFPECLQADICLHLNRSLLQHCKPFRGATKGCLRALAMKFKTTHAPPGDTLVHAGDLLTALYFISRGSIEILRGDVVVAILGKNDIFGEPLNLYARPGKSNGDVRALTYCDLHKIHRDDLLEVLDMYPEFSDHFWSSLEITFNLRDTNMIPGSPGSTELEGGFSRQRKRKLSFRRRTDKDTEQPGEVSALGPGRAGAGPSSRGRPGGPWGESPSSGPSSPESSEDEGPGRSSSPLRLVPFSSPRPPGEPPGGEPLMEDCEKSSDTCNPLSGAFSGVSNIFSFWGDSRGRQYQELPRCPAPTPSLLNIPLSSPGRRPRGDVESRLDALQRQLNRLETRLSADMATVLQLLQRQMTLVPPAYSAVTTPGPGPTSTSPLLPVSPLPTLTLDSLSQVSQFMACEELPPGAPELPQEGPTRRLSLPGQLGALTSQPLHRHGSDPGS
# How it was run: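 Measured: FluxOR fluorescence after thallium stimulation in U2OS cells transduced with hERG by baculovirus. Compounds pre-incubated around 10 min; medium Opti-MEM with 2% FCS. AC50 from Hill equation.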
# [2] = molecular target: Luciferin 4-monooxygenase (Photinus pyralis) (UniProt P08659); assay: Biochemical firefly luciferase enzyme assay for NPC (AID 624030); also: nearly all actives have a fitted effect of over 70% in size; also: potency is read from the fitted curve at half-maximal effect
# Sequence of Luciferin 4-monooxygenase (Photinus pyralis) (P08659 whole entry, looked up): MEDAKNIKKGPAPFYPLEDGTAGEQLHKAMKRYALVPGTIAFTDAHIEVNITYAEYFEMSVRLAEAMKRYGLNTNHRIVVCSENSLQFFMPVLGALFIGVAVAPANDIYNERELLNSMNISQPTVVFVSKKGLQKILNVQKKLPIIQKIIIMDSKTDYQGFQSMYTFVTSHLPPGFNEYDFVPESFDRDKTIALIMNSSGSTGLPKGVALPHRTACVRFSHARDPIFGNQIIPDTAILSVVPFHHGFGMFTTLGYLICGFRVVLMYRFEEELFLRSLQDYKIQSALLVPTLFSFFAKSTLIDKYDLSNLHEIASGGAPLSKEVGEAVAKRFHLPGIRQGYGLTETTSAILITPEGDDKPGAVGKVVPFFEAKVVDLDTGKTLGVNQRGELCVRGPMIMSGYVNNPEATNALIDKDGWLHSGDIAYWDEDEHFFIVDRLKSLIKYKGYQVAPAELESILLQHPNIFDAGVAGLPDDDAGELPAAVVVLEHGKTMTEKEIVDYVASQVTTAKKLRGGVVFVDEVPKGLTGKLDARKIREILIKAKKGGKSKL
# How it was run: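 Counter-screen for direct inhibition of the luciferase enzyme by approved-drug library compounds, run at 10 nM enzyme in 50 mM Tris acetate (final). Luminescence was read within 5 min of enzyme-buffer addition and normalized to PTC124 versus DMSO (0%).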
# [3] = S16 Schwann cell viability assay (CellTiter-Glo assay) (AID 624031); also: nearly all actives have a fitted effect of over 70% in size; also: potency is read from the fitted curve at half-maximal effect
# How it was run: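 Rat S16 Schwann cells without reporter constructs received compound or DMSO for 24 h at 37 °C under 5% CO2. Cellular ATP was then quantified by CellTiter-Glo luminescence, with vehicle wells defined as 0% activity and cell-free wells as reference.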
# [4] = S16 Schwann cell PMP22 intronic element firefly luciferase assay (AID 624032); also: nearly all actives have a fitted effect of over 30% in size; also: potency is read from the fitted curve at half-maximal effect
# How it was run: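 Rat S16 Schwann cells stably carrying a PMP22 intronic element-driven Fluc reporter were seeded overnight, then exposed to compounds for 24 h at 37 °C. Luminescence was normalized to PTC124 (positive control) and DMSO (0% activity).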
# [5] = S16 Schwann cell PMP22 intronic element beta-lactamase assay (AID 624044; calls by dose curve; also: nearly all actives have a fitted effect of over 15% in size; also: potency is read from the fitted curve at half-maximal effect)
# How it was run: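 Rat S16 Schwann cells with beta-Lac driven by a PMP22 intronic element, compound-treated 24 h at 37 °C. LiveBLAzer FRET B/G read: 460 nm normalized to potassium clavulanate vs DMSO; 535 nm FRET as viability; concentration-effect curves classified.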
# [6] = molecular target: Glutaminase kidney isoform, mitochondrial (Homo sapiens) (UniProt O94925); assay: qHTS for Inhibitors of Glutaminase (GLS): LOPAC Validation (AID 624146);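 also: glutamate product detected by oxidase and peroxidase coupled Amplex red fluorescence gain; series mostly up to about 46 µM; nearly all actives have a fitted effect of over 60% in size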
# Sequence of Glutaminase kidney isoform, mitochondrial (Homo sapiens) (O94925 whole entry, looked up, canonical isoform): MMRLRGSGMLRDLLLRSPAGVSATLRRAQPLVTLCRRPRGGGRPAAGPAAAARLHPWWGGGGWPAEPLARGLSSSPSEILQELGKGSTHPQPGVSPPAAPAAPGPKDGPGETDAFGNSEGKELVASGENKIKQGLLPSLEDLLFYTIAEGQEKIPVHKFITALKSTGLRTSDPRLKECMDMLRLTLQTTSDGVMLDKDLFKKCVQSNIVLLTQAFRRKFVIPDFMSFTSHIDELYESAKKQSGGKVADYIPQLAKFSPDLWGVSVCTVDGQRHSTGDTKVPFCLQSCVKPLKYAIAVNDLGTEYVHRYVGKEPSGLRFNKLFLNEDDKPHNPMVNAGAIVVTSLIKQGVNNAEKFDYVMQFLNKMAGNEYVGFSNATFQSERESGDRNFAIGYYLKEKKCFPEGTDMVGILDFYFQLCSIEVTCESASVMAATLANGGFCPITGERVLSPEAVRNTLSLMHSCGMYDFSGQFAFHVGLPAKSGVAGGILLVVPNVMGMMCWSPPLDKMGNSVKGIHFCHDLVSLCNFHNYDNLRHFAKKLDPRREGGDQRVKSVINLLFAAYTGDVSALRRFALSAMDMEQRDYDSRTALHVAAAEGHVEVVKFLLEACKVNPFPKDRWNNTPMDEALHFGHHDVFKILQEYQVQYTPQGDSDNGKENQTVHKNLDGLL
# How it was run: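 Enzyme dispensed in phosphate buffer (45 mM, pH 8.2, 0.02% Tween-20), compounds pinned in, then 1 mM L-glutamine solution and the glutamate oxidase–HRP–Amplex Red mix added; fluorescence read immediately and again after 30 min at room temperature.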
# [7] = qHTS of Trypanosoma Brucei Inhibitors: LOPAC Validation (AID 624147)
# How it was run: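 ADP (130 uM final) triggers the TbPYK reaction after compound addition; incubation is 45 min at room temperature. Kinase-Glo Plus is then added and luminescence imaged. Normalized data are fitted to concentration-effect curves.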
# [8] = molecular target: Glucagon-like peptide 1 receptor (Homo sapiens) (UniProt P43220); assay: qHTS of GLP-1 Receptor Agonists: LOPAC Validation (AID 624148);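 also: higher luminescence signal means agonism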
# Sequence of Glucagon-like peptide 1 receptor (Homo sapiens) (P43220 whole entry, looked up): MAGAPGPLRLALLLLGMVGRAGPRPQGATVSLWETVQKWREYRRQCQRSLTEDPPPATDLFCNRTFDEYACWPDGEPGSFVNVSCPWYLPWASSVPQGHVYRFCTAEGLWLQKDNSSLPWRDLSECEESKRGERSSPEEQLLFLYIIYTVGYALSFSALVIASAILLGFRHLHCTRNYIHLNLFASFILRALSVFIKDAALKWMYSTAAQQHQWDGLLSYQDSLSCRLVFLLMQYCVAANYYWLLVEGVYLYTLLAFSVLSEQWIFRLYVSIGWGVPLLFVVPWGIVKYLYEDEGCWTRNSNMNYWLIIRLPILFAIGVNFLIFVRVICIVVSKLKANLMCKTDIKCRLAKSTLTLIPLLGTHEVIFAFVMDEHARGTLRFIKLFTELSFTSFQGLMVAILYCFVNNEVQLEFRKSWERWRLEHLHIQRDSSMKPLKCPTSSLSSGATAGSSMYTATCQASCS
# How it was run: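 HEK293 cells stably co-expressing a cAMP-responsive luciferase reporter and a hypersensitive GLP-1R were plated 12 h at 37 °C and exposed to compounds for 4-6 hr at 37 °C, 5% CO2. Luminescence was read 12 min after adding detection reagent.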
# [9] = qHTS of Nrf2 Activators: LOPAC Validation (AID 624149)
# How it was run: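 Luminescence read-out of ARE-luciferase activation: AREc32_Fluc cells treated with compounds for 24 hr at 37 deg C, then lysed with Steady-Glo for 30 min at room temperature before reading.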
# [10] = qHTS assay for small molecule activators of the p53 signaling pathway (AID 651743; active = well fitted activation curve with a large enough effect in the signal ratio, not every such curve was filed as active; the % refers to the signal ratio; also: series mostly up to about 92 µM); details: HCT-116 p53RE-bla, beta-lactamase FRET ratio, 16 h; activation: active compounds read high
# How it was run: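 Cell-based beta-lactamase reporter (p53 response elements, HCT-116 background). After a 5-hour preincubation, cells received compound for 16 hours at 37 C; substrate development ran 2 hours at room temperature.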
# [11] = qHTS assay for small molecule disruptors of the mitochondrial membrane potential - 1 hr assay (AID 651754; calls by dose curve; also: potency is read from the fitted curve at half-maximal effect; nearly all actives have a fitted effect of over 35% in size)
# How it was run: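 HepG2, 2,000 cells/well, overnight attachment; cpd or DMSO 1 hr, 37C/5% CO2; Mito-MPS dye 30 min, 37C; fluorescence monomer (490/535) and aggregate (540/590).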
# [12] = qHTS assay for small molecule disruptors of the mitochondrial membrane potential - 5 hr assay (AID 651755; calls by dose curve; also: potency is read from the fitted curve at half-maximal effect; nearly all actives have a fitted effect of over 40% in size)
# How it was run: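 HepG2 cells, attached overnight at 37C, were exposed to compound or DMSO for 5 hr at 37C, 5% CO2. Mito-MPS dye was then added for 30 min, and fluorescence read at 490/535 nm (monomers) and 540/590 nm (aggregates).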
# [13] = HTS Assay for Allosteric Antagonists of the Human D2 Dopamine Receptor: Hit Validation in HTRF (AID 624455);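 also: stable D1 dopamine receptor cell line scored for blocking the D1 response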
# How it was run: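 First, antagonism was screened by calcium flux in a force-coupled, inducible Hek293 Trex D2 line challenged with EC80 dopamine. Hits then went into an HTRF assay in cells stably expressing D1, testing inhibition of the D1 response.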
compound,measurement,setting,value
COc1ccc(C(=O)c2ccccc2O)c(O)c1,Potency,[1],inactive
same,Potency,[2],inactive
same,Potency,[3],inactive
same,Potency,[4],inactive
same,Potency,[5],inactive
CC(=O)Nc1ncc([N+](=O)[O-])s1,Potency,[1],inactive
same,Potency,[2],inactive
same,Potency,[3],inactive
same,Potency,[4],inactive
same,Potency,[5],inactive
Nc1ccc(S(=O)(=O)Nc2cnc3ccccc3n2)cc1,Potency,[1],inactive
same,Potency,[2],inactive
same,Potency,[3],inactive
same,Potency,[4],inactive
same,Potency,[5],inactive
Nc1nc(N)c(-c2ccccc2)s1,Potency,[1],inactive
same,Potency,[2],inactive
same,Potency,[3],inactive
same,Potency,[4],inactive
same,Potency,[5],inactive
CCCCN=C(N)N=C(N)N,Potency,[1],inactive
same,Potency,[2],inactive
same,Potency,[3],inactive
same,Potency,[4],inactive
same,Potency,[5],inactive
COc1cc(N)c(Cl)cc1C(=O)NC1CCN(Cc2ccccc2)CC1,Potency,[1],5.01 µM (active)
same,Potency,[2],inactive
same,Potency,[3],inactive
same,Potency,[4],inactive
same,Potency,[5],inactive
NC(N)=NCc1cccc(I)c1,Potency,[1],inactive
same,Potency,[2],inactive
same,Potency,[3],inactive
same,Potency,[4],inactive
same,Potency,[5],inactive
same,outcome,[6],inactive
same,outcome,[7],inactive
same,outcome,[8],inactive
same,outcome,[9],inactive
CC(=O)NO,Potency,[1],inactive
same,Potency,[2],inactive
same,Potency,[3],inactive
same,Potency,[4],inactive
same,Potency,[5],inactive
Nc1ccc(S(=O)(=O)NCc2ccccc2)cc1,Potency,[1],inactive
same,Potency,[2],inactive
same,Potency,[3],inactive
same,Potency,[4],inactive
same,Potency,[5],inactive
COc1cc(C(=O)NCc2ccc(OCCN(C)C)cc2)cc(OC)c1OC,Potency,[1],inactive
same,Potency,[2],inactive
same,Potency,[3],inactive
same,Potency,[4],inactive
same,Potency,[5],inactive
Cc1ccccc1OCC(O)CO (stereo unspecified),Potency,[1],inactive
same,Potency,[2],inactive
same,Potency,[3],inactive
same,Potency,[4],inactive
same,Potency,[5],inactive
O=C(c1ccc(F)cc1)C1CCN(CCn2c(=S)[nH]c3ccccc3c2=O)CC1,Potency,[1],0.251 µM (active)
same,Potency,[2],inactive
same,Potency,[3],inactive
same,Potency,[4],inactive
same,Potency,[5],inactive
O=C(CCN1CCN2CCCC2C1)N1c2ccccc2Sc2ccc(Cl)cc21 (stereo unspecified),Potency,[1],15.8 µM (active)
same,Potency,[2],inactive
same,Potency,[4],inactive
same,Potency,[5],inactive
O=c1[nH]c(=O)n([C@H]2C[C@H](O)[C@@H](CO)O2)cc1F,Potency,[1],inactive
same,Potency,[2],inactive
same,Potency,[3],inactive
same,Potency,[5],0.0056 µM (active)
c1ccc(CC2=NCCN2)cc1,Potency,[1],inactive
same,Potency,[2],inactive
same,Potency,[3],inactive
same,Potency,[5],inactive
C=CCN1CCc2nc(N)sc2CC1,Potency,[1],inactive
same,Potency,[2],inactive
same,Potency,[4],inactive
CCCCCCCCCCCCSCCOCCO,Potency,[1],inactive
same,Potency,[2],inactive
same,Potency,[3],inactive
same,Potency,[5],inactive
O=C(CN1CCN(Cc2ccc3c(c2)OCO3)CC1)N1c2ccccc2Sc2ccccc21,Potency,[1],2.51 µM (active)
same,Potency,[2],inactive
same,Potency,[4],12.8 µM (active)
same,Potency,[5],inactive
CNCCCCOc1ccccc1Cc1ccccc1,Potency,[1],6.31 µM (active)
same,Potency,[2],inactive
same,Potency,[3],28.7 µM (active)
same,Potency,[5],inactive
O=C(O)C1(C(=O)O)CCC1.[NH2-].[NH2-].[Pt+2],Potency,[1],inactive
same,Potency,[3],inactive
same,Potency,[4],inactive
same,Potency,[5],inactive
CCOC(=O)Nc1ccc2c(c1)N(C(=O)CCN1CCOCC1)c1ccccc1S2,Potency,[1],inactive
same,Potency,[2],inactive
same,Potency,[3],inactive
same,Potency,[5],inactive
COc1cc([C@H]2Oc3cc([C@H]4Oc5cc(O)cc(O)c5C(=O)[C@@H]4O)ccc3O[C@@H]2CO)ccc1O,Potency,[1],inactive
same,Potency,[2],inactive
same,Potency,[3],inactive
same,Potency,[5],inactive
same,activation,[10],-9.47%
same,Potency,[11],18.8 µM (active)
same,Potency,[12],26.6 µM (active)
O=C(Nc1ncc([N+](=O)[O-])s1)c1cccs1,Potency,[1],inactive
same,Potency,[2],3.61 µM (active)
same,Potency,[4],inactive
same,Potency,[5],inactive
CCOC(=O)[C@H](CCc1ccccc1)N[C@@H](C)C(=O)N1[C@H](C(=O)O)C[C@H]2CCCC[C@@H]21,Potency,[1],inactive
same,Potency,[2],inactive
same,Potency,[3],inactive
same,Potency,[4],inactive
same,Potency,[5],inactive
same,outcome,[6],inactive
same,outcome,[7],inactive
same,outcome,[8],inactive
same,outcome,[9],inactive
same,outcome,[13],inactive
COc1ccccc1N1CCN(CCCCNC(=O)c2ccc(-c3ccc(C(C)=O)cc3)cc2)CC1,Potency,[1],1.26 µM (active)
same,Potency,[2],inactive
same,Potency,[4],inactive
O=[N+]([O-])c1cccc(S(=O)(=O)NCCNS(=O)(=O)c2cccc([N+](=O)[O-])c2)c1,Potency,[1],inactive
same,Potency,[2],inactive
same,Potency,[4],inactive
same,Potency,[5],inactive
CCCCCCCCCCCCCC[N+](C)(C)Cc1ccccc1,Potency,[1],7.94 µM (active)
same,Potency,[2],inactive
same,Potency,[4],32.2 µM (active)
same,Potency,[5],inactive
CCc1oc2ccccc2c1C(=O)c1cc(Br)c(O)c(Br)c1,Potency,[1],inactive
same,Potency,[3],inactive
same,Potency,[4],inactive
CN(CCCN1c2ccccc2CCc2ccccc21)CC(=O)c1ccc(Cl)cc1,Potency,[1],5.01 µM (active)
same,Potency,[2],inactive
same,Potency,[5],inactive
Cc1ccc2c(Br)cc(Br)c(O)c2n1,Potency,[1],inactive
same,Potency,[2],inactive
same,Potency,[4],inactive
same,Potency,[5],17.8 µM (active)
NCCNC(=O)c1ccc(Cl)cn1,Potency,[1],inactive
same,Potency,[2],inactive
same,Potency,[4],inactive
CN=C(N)NCCC[C@H](N)C(=O)O,Potency,[1],inactive
same,Potency,[2],inactive
same,outcome,[6],inactive
same,outcome,[7],inactive
same,outcome,[8],inactive
same,outcome,[9],inactive
same,outcome,[13],inactive
